Screening results as filed in PubChem BioAssay.
Vif imaging: HIV Vif inhibition; 340,000 compounds, 0.35% hits; HEK293T cells, Vif self-association by quenched fluorescence, imaging, 24 h; inhibition, % at 7.49 µM; in the data active = inhibition above about 50%, passing the limit was not always enough; inconclusive = no clear call, values can overlap the other calls; inactive = below about 31%
ABCB6 inh 2: blocks the human ABCB6 transporter. Q9NP58. K562-ABCB6 porphyrin accumulation, flow cytometry, 1 h; active compounds read low. fluorescence ratio to DMSO, % at 10 µM. 360,000 compounds, 0.19% hits. AID 602162;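 active = fluorescence ratio to DMSO below 75%, the collection mean minus 3 SD; inconclusive = too few cells collected in the well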;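 note: signal is porphyrin accumulated inside mitochondria; 100% equals median channel fluorescence of DMSO control wells; lower ratio means ABCB6 inhibition with less porphyrin fluorescence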
RAD54 inh: blocks human RAD54 Holliday junction branch migration. Q92698. FAM/BHQ fluorescence. inhibition, % at 10.4 µM. 360,000 compounds, 0.14% hits;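 active = mean normalized replicate activity at least 40 and at least half of replicates scoring 40 or more; inconclusive = only one of the two criteria met; inactive = mean below 40 and under half of replicates reaching 40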;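 note: 0% = median of neutral control wells and 100% = median of positive control wells; inhibitors cause a drop in the FAM fluorescence signal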
Target sequence (Q92698 whole entry, looked up): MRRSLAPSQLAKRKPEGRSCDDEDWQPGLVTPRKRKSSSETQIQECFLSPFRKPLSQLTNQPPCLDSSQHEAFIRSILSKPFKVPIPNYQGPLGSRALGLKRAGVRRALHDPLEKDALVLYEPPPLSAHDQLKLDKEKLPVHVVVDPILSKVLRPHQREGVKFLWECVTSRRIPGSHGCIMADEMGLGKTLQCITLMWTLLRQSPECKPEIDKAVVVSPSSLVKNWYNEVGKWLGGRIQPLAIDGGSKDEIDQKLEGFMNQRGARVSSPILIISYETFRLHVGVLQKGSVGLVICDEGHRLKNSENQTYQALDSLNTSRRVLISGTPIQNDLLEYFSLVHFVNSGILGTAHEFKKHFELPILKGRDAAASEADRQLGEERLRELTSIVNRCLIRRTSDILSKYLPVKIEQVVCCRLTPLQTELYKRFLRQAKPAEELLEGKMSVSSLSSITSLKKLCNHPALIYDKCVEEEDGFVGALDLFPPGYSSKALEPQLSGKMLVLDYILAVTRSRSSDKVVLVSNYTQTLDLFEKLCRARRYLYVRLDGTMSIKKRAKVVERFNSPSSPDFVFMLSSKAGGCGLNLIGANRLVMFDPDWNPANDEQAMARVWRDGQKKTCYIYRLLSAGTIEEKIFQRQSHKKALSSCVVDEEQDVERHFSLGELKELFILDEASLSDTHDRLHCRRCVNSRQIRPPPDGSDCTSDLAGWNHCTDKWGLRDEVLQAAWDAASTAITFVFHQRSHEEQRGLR
Myeloid diff 2: promotes myeloid progenitor differentiation. calls only at 10 µM. AID 624256. 360,000 compounds, 1% hits. ER-HoxA9 myeloid progenitors, lysozyme-GFP differentiation, flow cytometry;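 active = normalized GFP-positive differentiation at or above the plate's own cutoff, the solvent-only control mean plus 3 SD; inconclusive = no clear call, values can overlap the other calls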;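 note: cells exposed to compound for four days before flow analysis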
Glyco luc inh: N-linked glycosylation inhibition. D54 ERlucT glycosylation luciferase reporter, 24 h; percent of 100 nM tunicamycin response. reporter increase, % at 12.5 µM. 360,000 compounds, 0.23% hits. AID 588692;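 active = mean luciferase reporter signal, scaled so untreated is 0 and the glycosylation-blocking control 100, at or above a set limit in every replicate; inconclusive = mean reaches the limit but not every replicate does; inactive = mean below the limit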;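 note: luciferase carries N-glycosylation sites so blocking glycosylation raises the light; 0% = median of neutral control wells and 100% = median of 100 nM tunicamycin wells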
* hit, by the source's call; i = inactive; ? = inconclusive; / = not tested or not shown; + = active, no number; ! = not confirmed by another sample. Shown are actives, neighbours in structure and some others; about 1.6% of the full set was active somewhere.

SMILES	Vif imaging	ABCB6 inh 2	RAD54 inh	Myeloid diff 2	Glyco luc inh
O=C1OCCC1=COCCCCCOC=C1CCOC1=O	70.8*	94.0	8.8	i	-1.1
Cc1cc(OCC(C)C)ccc1/C(O)=C1/C(=O)C(=O)N(Cc2cccnc2)C1c1ccncc1 (stereo unspecified)	53.9*	103.0	7.0	i	0.4
CCOC(=O)/C(C#N)=C/c1cc2ccccc2nc1Cl	/	108.0	-0.3	i	16.4
CCN1CCN(CCCNC(=O)C2CCN(c3nnc(-n4cccc4)s3)CC2)CC1	0.3	97.0	-2.6	+	-0.6
COc1cccc(N2CCN(C(=O)CCc3nnc4ccc(N5CCCC5)nn34)CC2)c1	12.5	101.0	-11.5	i	4.5
O=C(c1ccc(F)cc1)N1CCCCN2[C@H](CO)[C@H](c3ccc(-c4ccc(F)cc4)cc3)[C@H]2C1	/	/	5.3	/	/
CCC(=O)N(C)C[C@H]1Oc2ncc(-c3ccc(F)cc3)cc2C(=O)N([C@@H](C)CO)C[C@@H]1C	/	/	1.8	/	/
O=C(C[C@H]1C[C@@H]2c3cc(NC(=O)C4CCOCC4)ccc3O[C@@H]2[C@H](CO)O1)NCc1ccccn1	/	/	6.8	/	/
CN1/C(=C/c2cccc[n+]2C)Sc2ccccc21	118.1*	323.0	61.8*	/	15.2
CC1(C)CNc2cc(N)ccc2S1	4.9	116.0	/	+	-2.0
Cc1cc(C)nc(SCc2ccc(C(=O)N/N=C/c3ccncc3)cc2)n1	-6.7	91.0	/	i	-1.0
Cc1cc(C)nc(N/N=C/c2ccccc2OCc2ccc([N+](=O)[O-])cc2)n1	-14.7	88.0	-0.6	i	-2.3
CCCNC(=O)c1cc(C2CCCN(S(=O)(=O)c3cccc4cccnc34)C2)on1 (stereo unspecified)	72.5*	102.0	-3.7	i	0.1
C[C@@H]1CCCCO[C@H](CN(C)Cc2ccncc2)[C@@H](C)CN([C@@H](C)CO)C(=O)c2cc(NC(=O)NC3CCCCC3)ccc2O1	/	/	-3.0	/	/
CC(=O)c1cc(C(=O)N2CCc3c([nH]c4ccccc34)C2C2CCCCC2)[nH]n1 (stereo unspecified)	3.0	153.0	/	+	1.5
COCCNc1nc2c(c(=O)n(Cc3cccc(Br)c3)c(=O)n2C)n1C	-7.0	97.0	23.1	i	-2.6
Cc1ccc(S(=O)(=O)Nc2ccc3c(c2)CC(=O)N([C@H](C)CO)C[C@H](C)[C@@H](CN(C)Cc2ccncc2)O3)cc1	/	/	-0.9	/	/
O=C1Nc2ccc(Br)cc2C1(O)c1ccccc1 (stereo unspecified)	/	109.0	1.1	/	-0.2
Cc1nc(/N=C\c2ccc(N(C)C)cc2)sc1C	1.6	100.0	-0.7	+	1.0
Cn1cnc(Sc2ncnc3nc[nH]c23)c1[N+](=O)[O-]	0.5	95.0	-0.4	?	135.8*
CCN1c2ccccc2NC2C1C(C(C)=O)C(=O)N2c1ccc(Cl)cc1 (stereo unspecified)	+	641.0	2.6	+	-2.3
CCCCN1CCNC[C@@H]1Cc1ccccc1	6.5	97.0	-3.7	i	0.8
Cc1noc(C)c1S(=O)(=O)Nc1ccc2c(c1)CC(=O)N([C@@H](C)CO)C[C@@H](C)[C@H](CN(C)S(=O)(=O)c1cn(C)cn1)O2	/	/	7.4	/	/
Cc1nc(C)c(-c2nnc(-c3ccc(C(C)(C)C)cc3)o2)cc1C(=O)NN	1.6	126.0	/	+	-3.2
O=C(Cn1ncc2c([nH]c3ccccc32)c1=O)NCCc1ccc(Cl)cc1	0.6	93.0	-8.3	i	2.2
SMILES	Vif imaging	ABCB6 inh 2	RAD54 inh	Myeloid diff 2	Glyco luc inh
COc1ccc(NC(=O)CCS(=O)(=O)c2ccc(OC)cc2)cc1	/	98.0	0.0	i	/
C=CC(C)(O)CCCC(C)CCCC(C)CCCC(C)C (stereo unspecified)	159.6*	101.0	-7.4	i	-1.0
CO[C@@H]1CN(C)C(=O)c2ccc(NS(C)(=O)=O)cc2OC[C@@H](C)N(C(=O)c2ccc3c(c2)OCO3)C[C@@H]1C	/	/	6.7	/	/
Cc1ccc(C2C(C#N)=C(N)SC(N)=C2C#N)c(C)c1	-2.4	124.0	-65.6	+	2.5
CC(=O)C1CCC2C3CC(O)C4=CC(=O)CCC4(C)C3C(=O)CC12C (stereo unspecified)	8.9	103.0	/	+	1.2
COc1cc(C(=O)NC2CCN(C)CC2)ccc1Nc1ncc2c(n1)N(Cc1ccccc1)CCC(=O)N2C	-0.1	104.0	30.8	?	104.8*
CSc1ccc(C=NNc2ccc(S(=O)(=O)Nc3ccccc3C(=O)O)cc2[N+](=O)[O-])cc1	-4.9	100.0	6.5	+	0.4
CCCN(C)C[C@@H]1Oc2ncc(C#Cc3ccccc3OC)cc2C(=O)N([C@H](C)CO)C[C@@H]1C	/	/	5.9	/	/
O=C(C[C@@H]1C=C[C@H](NC(=O)C2CC2)[C@@H](CO)O1)Nc1nccs1	/	/	-1.7	/	/
COCC(=O)Nc1ccc2c(c1)OC[C@H](C)N(CCc1ccccc1)C[C@@H](C)[C@@H](OC)CN(C)C2=O	/	/	-12.7	/	/
CC[n+]1c(/C=C/C=C/N(C(C)=O)c2ccccc2)sc2ccccc21	162.3*	957.0	-75.9	+	-4.1
C/C(=C(/CCO)SSCC1CCCO1)N(C=O)Cc1cnc(C)nc1N (stereo unspecified)	-1.3	103.0	-8.7	+	1.2
CN(C)c1ccc(C(=O)c2ccc(N(C)C)c3ccccc23)cc1	78.3*	101.0	-0.8	?	10.1
C/C(=N/Nc1ccc([N+](=O)[O-])cc1)c1c[nH]c2ccccc12	/	393.0	1.4	+	9.5
O=C1C=CN(C2OC(CO)C(O)C2O)C(=O)C1 (stereo unspecified)	0.4	105.0	/	+	-0.8
CCN1C(=O)CC(c2ccccc2)N(C2CCCC2)c2nc(Nc3ccc(C(=O)NC4CCN(C)CC4)cc3OC)ncc21 (stereo unspecified)	-0.9	99.0	44.4	i	59.8*
COC(=O)C1C(=O)C2=C(CC1C)NC(C)=C(C(=O)OC1CCCC1)C2c1ccc(N(C)C)cc1 (stereo unspecified)	11.5	96.0	-3.2	i	0.9
Cc1ccc(-c2ccc3c(c2)O[C@@H](CN(C)Cc2ccccc2)[C@@H](C)CN([C@@H](C)CO)S3(=O)=O)cc1	/	/	0.0	/	/
COc1ccc(CNC(=O)Cc2c(C(=O)O)[nH]c3ccccc23)c(OC)c1	-21.7	136.0	-4.5	+	0.5
CC(=O)Oc1ccc2c(c1)Oc1cc(OC(C)=O)ccc1C21OC(=O)c2ccccc21	1.9	/	/	+	-1.0
Cc1cccc(NC(=O)/C=C/c2ccc([N+](=O)[O-])s2)c1	/	95.0	/	?	-17.4
O=C(CCCCCn1c(=S)[nH]c2ccc(N3CCOCC3)cc2c1=O)NCc1ccc(Cl)cc1	-3.7	99.0	-4.4	i	1.8
O=C(COC(=O)c1cc(S(=O)(=O)N2CCOCC2)ccc1Cl)Nc1ccccc1Cl	8.1	92.0	-0.8	i	-0.8
Cc1c(NC(=O)C(C)Sc2ccc3ccccc3n2)c(=O)n(-c2ccccc2)n1C (stereo unspecified)	-7.2	105.0	-0.4	i	-1.6
CCCN1[C@H](C(=O)OC)[C@@H](CO)[C@@H]2Cn3c(ccc(-c4ccc(F)cc4)c3=O)[C@@H]21	/	/	6.5	/	/
